Test results reported in publication PMC4336329 (PLoS ONE, 2015).
The whole screen tested about 310,000 compounds, of which about 14,000 (4.5%) showed an effect of 50% or more. The effect is printed as a negative number. What follows is part of a selection rich in strong results, with near analogues and random picks from the rest.

Biological target: human ether-à-go-go-related gene (hERG) potassium channel (human, UniProt Q12809)
Assay: primary screen, population patch clamp on CHO cells stably expressing hERG; higher = less effect of the substance
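Note: peak tail current of the secondary pulse compared with the same well before compound.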

Sequence of human ether-à-go-go-related gene (hERG) potassium channel (Q12809 whole entry, looked up): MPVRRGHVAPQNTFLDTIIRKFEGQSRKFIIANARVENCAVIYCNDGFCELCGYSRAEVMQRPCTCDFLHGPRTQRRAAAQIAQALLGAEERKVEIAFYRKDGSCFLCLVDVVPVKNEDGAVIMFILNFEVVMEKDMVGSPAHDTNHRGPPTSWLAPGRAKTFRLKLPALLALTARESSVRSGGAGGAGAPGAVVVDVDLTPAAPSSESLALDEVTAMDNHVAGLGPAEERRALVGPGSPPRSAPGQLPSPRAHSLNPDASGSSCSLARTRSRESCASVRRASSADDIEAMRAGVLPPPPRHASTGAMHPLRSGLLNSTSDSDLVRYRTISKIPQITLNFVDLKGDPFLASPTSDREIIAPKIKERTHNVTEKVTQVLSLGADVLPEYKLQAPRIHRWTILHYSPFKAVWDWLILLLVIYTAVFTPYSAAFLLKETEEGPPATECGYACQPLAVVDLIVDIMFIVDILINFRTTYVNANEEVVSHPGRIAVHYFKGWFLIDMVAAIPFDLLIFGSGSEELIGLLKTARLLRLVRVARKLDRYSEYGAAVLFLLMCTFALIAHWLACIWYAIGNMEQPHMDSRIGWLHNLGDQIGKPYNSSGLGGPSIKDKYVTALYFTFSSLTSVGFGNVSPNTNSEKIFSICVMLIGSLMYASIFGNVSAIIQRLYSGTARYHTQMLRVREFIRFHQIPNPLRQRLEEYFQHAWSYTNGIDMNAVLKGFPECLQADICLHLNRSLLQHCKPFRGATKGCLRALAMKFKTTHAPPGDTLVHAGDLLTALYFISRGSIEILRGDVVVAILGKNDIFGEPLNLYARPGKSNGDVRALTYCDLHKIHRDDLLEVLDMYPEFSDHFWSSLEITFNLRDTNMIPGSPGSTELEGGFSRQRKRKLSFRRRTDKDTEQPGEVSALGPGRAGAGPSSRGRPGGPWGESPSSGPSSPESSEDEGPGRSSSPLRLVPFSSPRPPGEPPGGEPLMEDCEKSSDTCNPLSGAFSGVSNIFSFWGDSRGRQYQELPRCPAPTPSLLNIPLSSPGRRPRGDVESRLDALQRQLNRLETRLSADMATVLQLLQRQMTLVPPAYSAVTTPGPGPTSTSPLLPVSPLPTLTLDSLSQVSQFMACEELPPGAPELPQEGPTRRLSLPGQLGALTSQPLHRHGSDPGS

Row | Compound | hERG current change (%, negative = inhibition) at 10uM [%]
1 | COc1ccc(Cl)cc1NC(=O)CN1CCN(S(=O)(=O)N2CCOCC2)CC1 | -55.9
2 | COc1cc(C(=O)NCCC(c2ccccc2)c2ccccc2)cc(OC)c1OC | 0.15
3 | COc1ccc(/C=C/C(=O)OCc2cccc([N+](=O)[O-])c2)cc1 | -9.66
4 | O=C(c1cccc(Cl)c1)N1CCN(c2ccc(N3CCOCC3)nn2)CC1 | -34.8
5 | Cc1c(C(=O)N2CCCCC2)c(S(=O)(=O)N2CCC(C)CC2)c(C)n1C | 3.48
6 | O=C(Cc1ccccc1)N1CCN(c2ccc([N+](=O)[O-])cc2)CC1 | -55.2
7 | CS(=O)(=O)N1N=C(c2ccc3nccnc3c2)CC1c1ccccc1 (centres unmarked) | -7.62
8 | Cc1ccc(C(=O)N/C(=C\c2cccs2)C(=O)NCC2CCCO2)cc1C (centres unmarked) | 6.35
9 | Cl.O=S(=O)(c1cccs1)N1CCN(C/C=C/c2ccccc2)CC1 | -49.3
10 | Cc1cc(C(=O)Nc2ccccc2Cl)c2ccccc2n1 | -2.16
11 | COc1ccc(Cl)cc1NC(=O)CN1CCN(C(=O)N2CCOCC2)CC1 | -38.8
12 | COc1cc2c(cc1OC)CN(CC(=O)Nc1ccc(Cl)cc1Cl)CC2 | -11.7
13 | Nc1ccc(Cl)c(S(=O)(=O)Nc2ccc(Cl)cc2)c1 | 17.3
14 | Cc1ccc2c(CC(=O)N3CCN(c4ccccc4)CC3)coc2c1 | -22
15 | O=C1CCCc2c1cc(C(=O)NCCCN1CCOCC1)c(=O)n2-c1ccc(Cl)cc1 | 1.59
16 | CC1CCCCC1NC(=O)c1cc2c(=O)n3ccccc3nc2n1C (centres unmarked) | 4.32
17 | COc1c(C)cc(C(=O)C2CCCN(S(=O)(=O)c3c(C)noc3C)C2)cc1C (centres unmarked) | -2.78
18 | CC1(C)OC(=O)C(=NNc2ccccc2[N+](=O)[O-])C(=O)O1 | 24.3
19 | O=C(CCCn1ncn2c(cc3occc32)c1=O)NCc1cccc(Cl)c1 | -61.3
20 | COC(=O)C1=C(c2ccc(S(C)(=O)=O)cc2)C[C@@H]2CC[C@H]1N2C(=O)NCc1ccccc1 | -29.6
21 | CC1CCN(CCc2nc3ccccc3[nH]2)CC1 | -63.7
22 | COc1ccc(CNC(=O)NC2CCCCC2)cc1 | 2.13
23 | O=C1CCN(C(=O)CCCn2c(=O)oc3ccccc32)CC1 | 17
